MEKK2wt PB1 HTS – raises or lowers MEK5 binding to wildtype human MEKK2 PB1 domain; Q9Y2U5; bead flow cytometry, Alexa488-MEK5 binding to MEKK2 WT; actives lie on both sides; binding response (% of control), % at 10 µM; 290,000 tested, 1.1% active; in the data active means binding response below about 67% or above about 130%
MEKK2 mut-MEK5 – signal of MEK5 binding to mutant human MEKK2 PB1 domain. bead flow cytometry, Alexa488-MEK5 binding to MEKK2 mutant. percent response, % at 10 µM. 290,000 tested, 0.35% active; in the data active means percent response above about 24%, passing the limit was not always enough
MEKK3 PB1 HTS – MEKK3-MEK5 PB1 interaction, increase or decrease. Q99759. bead-based flow cytometry, Alexa488-MEK5 binding to MEKK3; actives lie on both sides; 0 = blocked by unlabeled MEK5, 100 = vehicle. binding response (% of control), % at 10 µM. 290,000 tested, 1.4% active. AID 1529;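 active means binding response more than 3 SD above or below the average of its plate-row segment, actives on both sides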;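 further: Alexa488 bead fluorescence after subtracting the streptavidin-only scavenger bead signal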
TMEM16A inh – mouse TMEM16A channel inhibition, primary screen; HEK293 TMEM16A/YFP iodide influx fluorescence, ionomycin; normalized B-score (activity score, 25-100; higher = stronger inhibition) at 10 µM; 310,000 tested, 1.2% active;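 active means ratio plate-corrected score three or more library SD toward inhibition, starting fluorescence score within five deviations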;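 further: score derived from kinetic fluorescence span divided by baseline fluorescence per well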
NTR1 ag – activates human neurotensin receptor 1; activation, % at 20 µM; NTR1-U2OS beta-arrestin-GFP spot imaging, agonist mode; P30989; 330,000 tested, 0.17% active; AID 493036;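 active means activation at or above 40% of the spot to cytoplasm intensity ratio, with at least 20 cells analyzed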;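 further: 0% = DMSO without peptide and 100% = 100 nM NTR1 peptide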
ANO1 activ – activates or potentiates the mouse TMEM16A chloride channel; B-score at 10 µM; HEK293 TMEM16A/YFP-H148Q/I152L, iodide quench fluorescence; stronger effect = lower value; 340,000 tested, 0.3% active; Q8BHY3; AID 623877;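 active means fluorescence-ratio B-score plate-corrected deviation score at least 3 library SD below zero, with starting fluorescence score within 5 deviations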;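 further: channel opened by trigger with iodide after compound preincubation; score built on the fluorescence ratio of max minus min over baseline; more negative score means more quench and so TMEM16A activation or potentiation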
Numbers without * were called inactive; i = inactive; · = no result given; [ ] = another dose, or the depositor's remark. Shown are actives, neighbours in structure and some others; about 3.4% of the full set was active somewhere.

SMILES | MEKK2wt PB1 HTS | MEKK2 mut-MEK5 | MEKK3 PB1 HTS | TMEM16A inh | NTR1 ag | ANO1 activ
COc1ccccc1NC(=O)CSc1nnnn1-c1ccc2c(c1)OCO2 | · | · | · | i | 5.8 | -7.5*
CCCNC(=O)c1c(N)n(-c2cc(OC)cc(OC)c2)c2nc3ccccc3nc12 | 95.0 | -1.0 | 105.0 | i | 4.7 | i
O=C(Nc1ccsc1C(=O)O)c1cccc(C(F)(F)F)c1 | 103.0 | 0.0 | 101.0 | i | -1.0 | i
CC(C)(C)C(=O)Nc1nnc(SCC(=O)Nc2nccs2)s1 | 105.0 | 5.0 | 101.0 | i | 1.8 | i
O=C(COc1c(Cl)cccc1Cl)NN1C(=O)CSC1=S | 104.0 | 4.0 | 106.0 | i | 0.3 | i
C/C(=N\N1CCN(c2ccc(Cl)cc2)CC1)c1cccc([N+](=O)[O-])c1 | 120.0 | 9.0 | 105.0 | 25* | 3.4 | i
CCOC(=O)CCC(=O)NNC(=O)c1ccc(NC(=O)c2ccccc2)cc1 | 99.0 | 6.0 | 101.0 | i | -0.7 | -6.83*
COc1ccc(S(=O)(=O)NCc2ccco2)cc1NC(=O)c1ccccc1 | 98.0 | -1.0 | 99.0 | i | 1.3 | i
CC(C)=CCC/C(C)=C/CCC(C)NCCN1CCNCC1 (centres undefined) | 224.0* | 48.0* | 110.0 | i | 0.2 | ·
COc1ccccc1C(=O)NC(=S)NNC(=O)c1sc2ccccc2c1Cl | 104.0 | 2.0 | 91.0 | 100* | 11.4 | -7.78*
COc1ccc(OC)c(C(=O)NC(CC(N)=O)c2ccc(NCCN3CCCCC3)c([N+](=O)[O-])c2)c1 (centres undefined) | 106.0 | 1.0 | 104.0 | i | -0.5 | i
C#CCOCCOCCOCCNc1nc(N2CCN(C(=O)CCCCCCCCCCNC(=O)[C@H]([C@@H](C)CC)n3cc(CCCCCN)nn3)CC2)nc(N2CCN(C(=O)CCCCCCCCCCNC(=O)[C@H](CO)n3cc(CCCCCN)nn3)CC2)n1 | · | · | · | 25* | 8.4 | -16.9*
Nc1ccc(/C=C/C(=O)c2cccs2)cc1 | 92.0 | -9.0 | 106.0 | i | -2.0 | -5.74*
CCCCCn1c(SCC(=O)c2ccccc2)nc2cc(C(=O)NCC3CCCO3)ccc2c1=O (centres undefined) | · | · | · | · | · | i
O=C(c1ccc(NS(=O)(=O)c2cccs2)cc1)N1CCN(c2ccccc2Cl)CC1 | 94.0 | 0.0 | 101.0 | i | 1.1 | i
CCC(=O)c1ccc(O)cc1 | 97.0 | 2.0 | 96.0 | i | 1.3 | -12.8*
COc1ccc(C(=O)NC(=S)NNC(=O)c2cccc(C)c2)cc1 | · | · | · | 25* | 1.2 | i
CC[C@H](C)[C@@H](NC(=O)O[C@@H]1C(=O)c2cc(Br)ccc2O[C@H]1c1ccc2c(c1)OCO2)C(=O)OC | 95.0 | -4.0 | 78.0*[inhibitor] | · | · | ·
C=CCOc1ccc(C2C(C(=O)c3ccco3)=C(O)C(=O)N2c2nnc(C)s2)cc1 (centres undefined) | 97.0 | -3.0 | 100.0 | i | 1.3 | -8.92*
OCCCNc1cc(-c2ccnc(Nc3cccc(Cl)c3)n2)ccn1 | 105.0 | -4.0 | 86.0 | i | 28.4 | i
O=C(NCCc1ccc2c(c1)OCO2)C1CCN(S(=O)(=O)c2ccc(Cl)cc2)CC1 | 103.0 | 2.0 | 101.0 | i | 1.5 | i
O=C(Nc1nnc(-c2ccc(Cl)cc2)o1)c1nc2ccccc2s1 | 102.0 | 7.0 | 101.0 | i | 23.9 | -12.8*
COC(=O)c1c(C)cccc1C1CN=NC12Cc1ccccc1C2=O (centres undefined) | · | · | · | · | · | -7.37*
Cc1ccc(C(=O)N2CCSC2=S)cc1 | -10.0* | 4.0 | 105.0 | i | 0.7 | i
CN(C)[C@@H]1C(=O)C(C(=O)NCN2CCCC2)=C(O)[C@@]2(O)C(=O)C3=C(O)c4c(O)cccc4[C@@](C)(O)C3CC12 (some centres undefined) | 26.0*[inhibitor] | -11.0 | 63.0 | · | · | ·
SMILES | MEKK2wt PB1 HTS | MEKK2 mut-MEK5 | MEKK3 PB1 HTS | TMEM16A inh | NTR1 ag | ANO1 activ
CNC(=S)N/N=C(\C)c1ccc(C(C)(C)C)cc1 | 110.0 | 22.0 | 101.0 | i | 3.1 | i
O=C(NNC1=C(C(=O)C(F)(F)F)CCC1)c1ccccc1O | 112.0 | 10.0 | 102.0 | 100* | -0.7 | i
COc1cccc(CN2CCN(Cc3cccn3-c3cccnc3)CC2CCO)c1 (centres undefined) | 98.0 | -6.0 | 102.0 | i | -0.6 | i
COc1ccc(-c2csc(NC(=O)c3ccc(OCC(=O)N4CCOCC4)c(OC)c3)n2)cc1 | 100.0 | -1.0 | 96.0 | 100* | 12.2 | i
CN1CCC(=O)N([C@H](CSc2ccccc2)Cc2ccccc2)CC1 | 98.0 | 7.0 | 102.0 | i | -0.2 | i
O=C(CCl)N(CCc1ccccc1)CCc1ccccc1 | 108.0 | 7.0 | 103.0 | i | 5.1 | i
CC(C)(C)C(=O)N1CCN(c2ccc(Cl)cc2[N+](=O)[O-])CC1 | 91.0 | -2.0 | 89.0 | i | 0.2 | i
CC(O)c1cccc(-c2ccc(CN3C[C@]4(CO)O[C@@H](CO)C[C@@H]4S3(=O)=O)cc2)c1 (some centres undefined) | · | · | · | · | -1.4 | ·
CC(C)(C)OC(=O)NCCCCCc1cn([C@@H](CO)C(=O)NCCCCCCCCCCC(=O)N2CCN(C(=O)OC(C)(C)C)CC2)nn1 | · | · | · | 100* | 82.3* | i
O=C(COC(=O)C1CCN(c2ccc(C(F)(F)F)cn2)CC1)Nc1ccc(F)cc1[N+](=O)[O-] | · | · | · | i | 1.7 | i
C[C@@H]1CC=C[C@H]2[C@H]1C(=O)N(Cc1ccccc1)[C@H]2c1ccc(C(F)(F)F)cc1 | 96.0 | 3.0 | 99.0 | 100* | 4.0 | i
Cc1ccc2oc(=O)c3cc(C(=O)NCCCN4CCN(C)CC4)sc3c2c1 | 113.0 | 7.0 | 108.0 | i | 1.4 | i
CC(=O)Oc1ccc(-c2nc(-c3cccnc3)no2)cc1 | 99.0 | 0.0 | 93.0 | i | -0.2 | -14.7*
Cc1c(C)n(CCN(C)C)c2ccc(C(=O)OCCN(C)C)cc12 | 110.0 | 8.0 | 103.0 | i | · | i
CSCC[C@H](NC(=O)N1C[C@H]2C[C@@H](C1)c1cccc(=O)n1C2)C(=O)Nc1ccc(NC(C)=O)cc1 | 101.0 | 1.0 | 100.0 | i | 1.4 | i
CC(C)C[C@H](NC(=O)[C@H](Cc1ccccc1)n1c(=O)[nH]c2ccccc2c1=O)C(=O)N1CCC(C(=O)O)CC1 | 95.0 | 0.0 | 99.0 | i | -1.4 | -13.4*
COc1ccccc1/C=N/NC(=O)c1nnn(-c2nonc2N)c1CSC1=NCCS1 | 99.0 | -6.0 | 93.0 | i | 0.3 | i
CC(=O)c1cccc(S(=O)(=O)N2CCC(C(=O)NC3CCCC3)CC2)c1 | · | · | · | · | 1.9 | i
CCOc1ccccc1NC(=O)C(Sc1ccccc1)c1ccccc1 (centres undefined) | 105.0 | 6.0 | 105.0 | 100* | 6.0 | i
CCOC(=O)/C(=C/c1ccc(OC(=O)c2ccccc2)cc1)C(C)=O | 4.0* | 11.0 | 97.0 | i | 0.2 | i
C#CCOCCOCCOCCNc1nc(N2CCN(C(=O)[C@H](CCCCN)n3cc(C(N)COC(=O)C(F)(F)F)nn3)CC2)nc(N2CCN(C(=O)[C@H](CCCCN)n3cc(C(N)CC(C)C)nn3)CC2)n1 (some centres undefined) | 150.0* | 21.0 | 101.0 | · | · | ·

Screening data: PubChem BioAssay, several laboratories
